PubChem BioAssay (EPA / NIEHS)
Inconclusive results are not listed. A structure can be active in one record and inactive in another. The source made the active and inactive calls. How the source made its calls: active means hit-call score of the fitted dose curve at least 0.9, where 1 is the maximum; inconclusive means response in the unintended direction; inactive means score below 0.9.

molecular target: Retinoic acid receptor RXR-alpha (Homo sapiens) (UniProt P19793); test: OT_NURR1_NURR1RXRa_0480: Odyssey Thera (OT) 8-hour HEK293T Protein Complementation Assay for Nurr1/retinoid X receptor (RXR) (AID 2283385)
Experimental: OT_NURR1_NURR1RXRa_0480 is a cell-based assay that uses HEK293T, a human kidney cell line, with measurements taken at 8 hours after chemical dosing in a 384-well plate.OT_NURR1_NURR1RXRa_0480 is one of one assay component(s) measured or calculated from the OT_NURR1_NURR1RXRa_0480 assay. It is designed to make measurements of protein fragment complementation, a form of binding reporter, as detected with fluorescence intensity signals by Protein-fragment Complementation technology.Data from the assay component OT_NURR1_NURR1RXRa_0480 was analyzed into 1 assay endpoint. This assay endpoint, OT_NURR1_NURR1RXRa_0480, was analyzed in the positive analysis fitting direction relative to DMSO as the negative control and baseline of activity. Using a type of binding reporter, measures of receptor for gain-of-signal activity can be used to understand the binding at the pathway-level as they relate to the gene RXRA. Furthermore, this assay endpoint can be referred to as a primary readout, because the performed assay has only produced 1 assay endpoint. To generalize the intended target to other relatable targets, this assay endpoint is annotated to the nuclear receptor intended target family, where the subfamily is non-steroidal.
Protein-fragment complementation assay, or PCA, is a method for the identification and quantification of protein-protein interactions. In the PCA, the proteins of interest ("bait" and "prey") are each covalently linked to fragments of a third protein (e.g. DHFR, which acts as a "reporter"). Interaction between the bait and the prey proteins brings the fragments of the reporter protein in close proximity to allow them to form a functional reporter protein whose activity can be measured.

Sequence of Retinoic acid receptor RXR-alpha (Homo sapiens) (P19793 whole entry, looked up, the tested form may be a part): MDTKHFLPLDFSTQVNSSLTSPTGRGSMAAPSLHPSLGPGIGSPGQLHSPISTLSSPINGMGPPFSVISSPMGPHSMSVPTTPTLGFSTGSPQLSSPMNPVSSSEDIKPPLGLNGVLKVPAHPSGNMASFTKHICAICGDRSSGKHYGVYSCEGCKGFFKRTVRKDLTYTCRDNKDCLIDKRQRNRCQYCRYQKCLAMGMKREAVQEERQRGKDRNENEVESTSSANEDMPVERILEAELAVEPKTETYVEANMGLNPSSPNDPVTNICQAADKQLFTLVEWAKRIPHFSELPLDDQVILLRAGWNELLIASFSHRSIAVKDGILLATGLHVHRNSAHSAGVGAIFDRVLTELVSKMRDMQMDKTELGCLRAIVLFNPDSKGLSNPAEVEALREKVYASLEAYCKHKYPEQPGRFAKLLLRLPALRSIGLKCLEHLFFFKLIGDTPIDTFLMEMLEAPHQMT

Row | SMILES | outcome | AC50
1 | CCCCOCCOCCOCCO | inactive | –
2 | CCCC1CCC(=O)CC1 | inactive | –
3 | CC12CCC(C1)C(C)(C)C2O (stereo not given) | inactive | –
4 | CC(=O)Nc1cc(S(=O)(=O)O)cc2cc(S(=O)(=O)O)c(N=Nc3ccccc3)c(O)c12 | – | 22.9 µM (active)
5 | c1ccc(OCCOc2ccccc2)cc1 | inactive | –
6 | CCCCCC1CCC(=O)O1 (stereo not given) | inactive | –
7 | C=C(C)C(=O)OCCC(C)OC(=O)C(=C)C (stereo not given) | inactive | –
8 | CCCCC(CC)COCCO (stereo not given) | inactive | –
9 | CCC(C)(CCCC(C)C)OC(C)=O (stereo not given) | inactive | –
10 | CC(C)CCCC(C)(C)O | inactive | –
11 | CC(=O)OC/C=C(C)/C=C/C=C(C)/C=C/C1=C(C)CCCC1(C)C | – | 27.5 µM (active)
12 | C#C[C@]1(O)CC[C@H]2[C@@H]3CCc4cc(O)ccc4[C@H]3CC[C@@]21C | inactive | 35.3 µM (active)
13 | COC(=O)c1ccc(C(=O)OC)cc1 | inactive | –
14 | c1ccc(Cc2ccccc2)cc1 | inactive | –
15 | CCO[Si](CC)(OCC)OCC | inactive | –
16 | CCC(C)(C)C1CCC(OC)CC1 (stereo not given) | inactive | –
17 | CNC(=C[N+](=O)[O-])NCCSCc1ccc(CN(C)C)o1 | inactive | –
18 | CCCc1ccc(N)cc1 | inactive | –
19 | O=C(O)c1ccccc1O | inactive | –
20 | C=CC(O)CCCCC (stereo not given) | inactive | –

Row | SMILES | outcome | AC50
21 | CC(O)CN (stereo not given) | inactive | –
22 | NC(=O)c1cccnc1 | inactive | –
23 | CC(=O)C1C(=O)C=C(C)OC1=O (stereo not given) | inactive | –
24 | CC(C)(CO)CO | inactive | –
25 | COc1ccccc1O | inactive | –
26 | CN(C)C | inactive | –
27 | CCCO | inactive | –
28 | CCC(C)(C)C1CCC(=O)CC1 | inactive | –
29 | CCCCCCCCOC(C)=O | inactive | –
30 | CCC(C)COC(=O)CC(C)C (stereo not given) | inactive | –
31 | CCCCCCCCCCCCOCCOS(=O)(=O)O | inactive | –
32 | CCCCCCCCOC(=O)c1ccc(O)cc1 | – | 74.7 µM (active)
33 | CCCCCCOc1ccc(O)cc1 | inactive | –
34 | CCCCCCCC(=O)N(C)C | inactive | –
35 | C[C@]12CC[C@@H]3c4ccc(O)cc4CC[C@H]3[C@@H]1CC[C@@H]2O | inactive | –
36 | CCCCCCCCCCO[C@@H]1O[C@H](CO)[C@@H](O)[C@H](O)[C@H]1O | inactive | –
37 | COc1cc(OC)c2ccc(=O)oc2c1 | inactive | –
38 | C=C(C)C(N)=O | inactive | –
39 | O=C(O)CS | inactive | –
